This is an account of results in PubChem BioAssay AID2013 (Sanford-Burnham Center for Chemical Genomics, 2009).

Screen size: about 290,000 compounds; about 370 (0.13%) were called active.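 Rule for the calls: active = spots per cell inhibited over 60%, with over 100 cells counted and total cytoplasm intensity under 500,000; inconclusive = wells with under 100 cells, flagged as likely toxic; inactive = the rest.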 For the sample, actives were picked, then their nearest neighbours and some compounds at random. Measured potencies and affinities stand elsewhere.

What is called inhibition is the change of the read-out against control, counted positive when it falls.

The target in this assay is G-protein coupled receptor 55 (Homo sapiens) (UniProt Q9Y2T6). Briefly: GPR55 antagonists blocking LPI-driven arrestin recruitment, primary screen, imaging, U2OS, beta-arrestin-GFP, LPI agonist (AID 2013).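 Note: U2OS cells stably carrying GPR55 and arrestin-GFP stimulated by 5 µM LPI near EC80; imaged beta-arrestin-GFP aggregate spots per cell after agonist stimulation; plate controls were LPI-stimulated DMSO wells for no effect and DMSO wells without LPI for full effect.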 Particulars: U2OS GPR55 beta-arrestin-GFP translocation imaging, LPI antagonism; at 10 µM; hits give high values.
Sequence of G-protein coupled receptor 55 (Homo sapiens) (Q9Y2T6 whole entry, looked up): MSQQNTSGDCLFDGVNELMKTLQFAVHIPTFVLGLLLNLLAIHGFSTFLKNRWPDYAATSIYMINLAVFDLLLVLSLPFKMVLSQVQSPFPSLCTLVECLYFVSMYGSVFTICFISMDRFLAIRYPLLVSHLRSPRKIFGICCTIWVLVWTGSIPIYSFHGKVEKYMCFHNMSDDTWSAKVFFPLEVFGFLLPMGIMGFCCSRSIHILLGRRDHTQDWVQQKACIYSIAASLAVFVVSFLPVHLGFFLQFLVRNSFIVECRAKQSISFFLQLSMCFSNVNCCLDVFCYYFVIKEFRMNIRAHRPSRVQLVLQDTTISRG
Consider `COc1ccccc1CN(CC(=O)NCc1ccc(F)cc1)C(=O)c1csnn1`, for which the inhibition was 4% (inactive).

On to `CC(C)(C)c1ccc(CN2C(=O)CSC2=O)cc1`, for which the inhibition was -2.7% (inactive).

As to `O=C(CCC(=O)n1ncc2ccccc21)NCc1ccc(F)cc1`, the inhibition was -2.2% (inactive).

With `Cc1ccc(C(c2nnnn2C2CCCCC2)N2CCc3ccccc32)cc1` (centres undefined), the inhibition was 4.6% (inactive).

For the compound `CCCCC1(Cc2ccc([N+](=O)[O-])cc2)C(=O)N(c2ccccc2)N(c2ccccc2)C1=O`, the inhibition is 51.2% (inactive).

As for `CCn1cnc2c1c(=O)n(Cc1ccc(C(=O)OC)cc1)c(=O)n2Cc1ccccc1`, the inhibition is 6% (inactive).

For `CCOC(=O)c1c(NC(=O)c2ccncc2)sc(C)c1C`, the inhibition was -0.7% (inactive).

For `COC(=O)c1cccc(S(=O)(=O)N2CCC(c3nc4ccccc4o3)CC2)c1`, the inhibition was 4.8% (inactive).

Consider `Cc1ccc(C(=O)NC(=S)Nc2ccccc2N2CCOCC2)cc1C`, for which the inhibition is 0.3% (inactive).

For `NC(=O)c1sc2nnc(-c3ccccc3)c(-c3ccccc3)c2c1N`, the inhibition was 21.8% (inactive).

With `Cc1ccc(-c2noc(CCC(=O)N(C)c3ccccc3C)n2)cc1`, the inhibition was -2.6% (inactive).

As for `COc1ccc(OC)c(-n2c(=O)c3ccccc3c3ccccc3c2=O)c1`, the inhibition is 9.4% (inactive).

In the case of `N=c1c(C(=O)NCc2ccco2)cc2c(=O)n3ccccc3nc2n1C1CCCC1`, the inhibition is 7.5% (inactive).

As for `CCOc1cc(-c2noc(CCC(=O)NCC3CCCO3)n2)ccc1OC` (centres undefined), the inhibition is 0% (inactive).

Consider `Cc1ccc(/C=C2\C(=O)NC(=O)N2C)o1`, for which the inhibition was 6.8% (inactive).

`CCOC(=O)c1c(C)oc2ccc(O)cc12`: the inhibition was 3.1% (inactive).

For the compound `C/C(=N\Nc1nc2ccccc2s1)c1ccc2c(c1)OCO2`, the inhibition was 11.7% (inactive).

`COc1cc(NC(=O)C2CCN(S(=O)(=O)c3cccnc3)CC2)cc(OC)c1OC`: the inhibition was 8.8% (inactive).

On to `CCOc1ccc(-n2nc3c(=O)[nH]nc(C)c3c2C)cc1`, for which the inhibition is 7.8% (inactive).

As to `CCCCCCCCOC(=O)CCc1c(C)[nH]c(=S)[nH]c1=O`, the inhibition was -16.9% (inactive).

Consider `COC(=O)c1sc(NC(=O)/C=C/c2ccc(C)cc2)nc1C`, for which the inhibition is 16.9% (inactive).

For `O=C(CN1C(=O)S/C(=C\c2ccc(Cl)cc2)C1=O)NCCCn1ccnc1`, the inhibition was -24.8% (inactive).

Turning to `CC(C)CNC(=O)CC(c1ccccc1)c1ccccc1`, the inhibition was -4.4% (inactive).

Turning to `Cc1nnc(-c2cccc(Br)c2)c2cn(-c3ccccc3)nc12`, the inhibition was 9.1% (inactive).

Take `CCc1nc(NC(=O)Cc2csc(C)n2)sc1C(=O)OC`: the inhibition was 14.5% (inactive).

Regarding `COc1ccc(CN2CCN(CC(O)Cn3c4ccccc4c4ccccc43)CC2)cc1` (centres undefined), the inhibition was 50.2% (inactive).

For `COc1ccccc1C1C(C#N)=C(N)Oc2c1c(-c1ccccc1)nn2-c1ccccc1` (centres undefined), the inhibition was 96.3% (active).

As to `Cc1ccc(N/N=C(\C#N)C(=N)N2CCCCCC2)cc1`, the inhibition is -5% (inactive).

With `CCOC(=O)c1c(NC(=O)C2=C(C)NC(=S)NC2c2ccc(F)cc2)sc(C)c1C` (centres undefined), the inhibition is 64.1% (active).
